# Assay results taken from article PMC7862700, “An all-to-all approach to the identification of sequence-specific readers for epigenetic DNA modifications on cytosine”.
# Tests used:
# Assay in all cases: DAPPL (digital affinity profiling via proximity ligation, sequencing); 10 mM Tris-HCl pH 7.5, 50 mM NaCl, 1 mM DTT, 4% glycerol, room temperature, 30 min; GST-TFs on glutathione beads, 16-mer random dsDNA library, 0.1% formaldehyde crosslink after washing; high values mean tight binding
# [1] = biological target: T1, FEV (Homo sapiens, UniProt Q99581 1-238); conditions: protein: recombinant; tags: N-terminal GST; dsDNA, one strand shown
# T1 sequence: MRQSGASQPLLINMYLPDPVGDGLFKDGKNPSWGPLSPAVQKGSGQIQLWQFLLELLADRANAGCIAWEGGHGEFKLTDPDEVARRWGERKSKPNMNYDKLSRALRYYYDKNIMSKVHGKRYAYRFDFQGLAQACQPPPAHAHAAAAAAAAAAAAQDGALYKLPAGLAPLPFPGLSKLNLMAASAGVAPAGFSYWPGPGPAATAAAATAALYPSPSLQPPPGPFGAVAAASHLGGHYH
# Procedure, shortened: (§1)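 Yeast served to express human transcription factors as GST fusions, which were then captured on glutathione beads and labelled with DNA barcodes. Pooled with a tag-only sample, they were incubated with 200 nmole of a 16-mer random double-stranded DNA library for 30 min at room temperature in Tris/NaCl/DTT/glycerol buffer, washed, crosslinked with 0.1% formaldehyde, ligated by proximity, amplified by PCR and sequenced. Dividing each hexamer's read frequency for a factor by its frequency for the tag-only sample gives the binding signal.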
# [2] = biological target: ETV5 (Homo sapiens, UniProt P41161 1-510); conditions: protein: recombinant; tags: N-terminal GST; dsDNA, one strand shown
# Sequence of ETV5 (P41161 whole entry): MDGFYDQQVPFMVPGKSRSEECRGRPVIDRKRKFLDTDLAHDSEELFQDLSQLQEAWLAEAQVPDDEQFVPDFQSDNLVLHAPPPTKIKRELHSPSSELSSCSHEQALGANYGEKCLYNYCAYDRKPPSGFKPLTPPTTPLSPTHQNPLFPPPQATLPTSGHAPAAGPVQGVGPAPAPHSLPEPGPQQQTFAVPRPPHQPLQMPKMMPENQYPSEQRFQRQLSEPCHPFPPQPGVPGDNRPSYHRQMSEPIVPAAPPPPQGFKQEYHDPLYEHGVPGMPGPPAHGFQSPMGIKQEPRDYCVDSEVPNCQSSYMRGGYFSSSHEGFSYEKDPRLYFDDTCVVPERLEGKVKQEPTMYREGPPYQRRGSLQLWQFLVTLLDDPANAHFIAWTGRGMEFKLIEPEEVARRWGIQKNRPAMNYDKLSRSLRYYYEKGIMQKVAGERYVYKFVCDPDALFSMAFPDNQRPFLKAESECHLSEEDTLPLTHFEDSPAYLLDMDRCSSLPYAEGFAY
# Procedure, shortened: as §1
# [3] = biological target: HSF1 (Homo sapiens, UniProt Q00613 1-529); conditions: protein: recombinant; tags: N-terminal GST; chain copies: 3; dsDNA, one strand shown
# Sequence of HSF1 (Q00613 whole entry): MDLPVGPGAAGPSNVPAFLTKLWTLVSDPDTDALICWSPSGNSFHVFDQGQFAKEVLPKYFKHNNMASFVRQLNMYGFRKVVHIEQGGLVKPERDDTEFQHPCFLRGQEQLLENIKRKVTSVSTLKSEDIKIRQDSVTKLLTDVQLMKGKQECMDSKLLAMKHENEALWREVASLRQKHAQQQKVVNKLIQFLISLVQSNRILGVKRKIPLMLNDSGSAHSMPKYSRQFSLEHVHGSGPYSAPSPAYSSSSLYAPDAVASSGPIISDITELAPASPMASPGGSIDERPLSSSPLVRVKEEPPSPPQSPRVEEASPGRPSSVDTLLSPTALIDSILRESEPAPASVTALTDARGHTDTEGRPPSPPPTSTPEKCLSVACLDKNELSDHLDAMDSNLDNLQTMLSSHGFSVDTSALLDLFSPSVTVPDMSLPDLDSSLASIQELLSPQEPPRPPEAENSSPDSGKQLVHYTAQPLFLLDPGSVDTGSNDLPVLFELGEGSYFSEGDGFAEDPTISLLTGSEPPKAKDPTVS
# Procedure, shortened: as §1
# [4] = biological target: T2, SPIC (Homo sapiens, UniProt Q8N5J4 1-248); conditions: protein: recombinant; tags: N-terminal GST; dsDNA, one strand shown
# T2 sequence: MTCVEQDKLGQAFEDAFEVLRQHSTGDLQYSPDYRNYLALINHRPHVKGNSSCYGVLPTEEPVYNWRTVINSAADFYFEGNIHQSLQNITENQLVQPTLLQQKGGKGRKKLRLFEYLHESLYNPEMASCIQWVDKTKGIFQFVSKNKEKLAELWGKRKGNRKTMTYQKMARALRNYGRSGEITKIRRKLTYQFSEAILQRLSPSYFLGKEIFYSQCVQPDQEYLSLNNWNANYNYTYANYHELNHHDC
# Procedure, shortened: as §1
# [5] = biological target: ELF4 (Homo sapiens, UniProt Q99607 1-663); conditions: protein: recombinant; tags: N-terminal GST; dsDNA, one strand shown
# Sequence of ELF4 (Q99607 whole entry): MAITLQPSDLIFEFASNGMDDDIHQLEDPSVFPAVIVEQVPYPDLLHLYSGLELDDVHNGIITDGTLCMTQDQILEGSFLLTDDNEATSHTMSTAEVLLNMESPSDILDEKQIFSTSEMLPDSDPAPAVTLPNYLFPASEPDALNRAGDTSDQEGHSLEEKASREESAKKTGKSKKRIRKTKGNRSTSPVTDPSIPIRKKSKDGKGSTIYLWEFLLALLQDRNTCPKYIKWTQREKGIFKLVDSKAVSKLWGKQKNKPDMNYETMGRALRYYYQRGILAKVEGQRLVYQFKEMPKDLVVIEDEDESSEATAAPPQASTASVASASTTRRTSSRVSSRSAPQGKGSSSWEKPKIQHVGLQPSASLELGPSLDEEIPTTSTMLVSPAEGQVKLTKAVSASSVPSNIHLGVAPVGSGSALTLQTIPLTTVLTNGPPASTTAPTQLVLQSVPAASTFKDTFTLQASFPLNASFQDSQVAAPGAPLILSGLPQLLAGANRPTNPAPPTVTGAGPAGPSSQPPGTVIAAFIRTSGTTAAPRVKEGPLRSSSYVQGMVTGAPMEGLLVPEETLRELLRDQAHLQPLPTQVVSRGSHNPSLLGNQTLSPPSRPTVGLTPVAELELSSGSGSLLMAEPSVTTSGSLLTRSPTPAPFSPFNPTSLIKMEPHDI
# Procedure, shortened: as §1
# [6] = biological target: T3, ELK4 (Homo sapiens, UniProt P28324-2 1-405); conditions: protein: recombinant; tags: N-terminal GST; dsDNA, one strand shown
# T3 sequence: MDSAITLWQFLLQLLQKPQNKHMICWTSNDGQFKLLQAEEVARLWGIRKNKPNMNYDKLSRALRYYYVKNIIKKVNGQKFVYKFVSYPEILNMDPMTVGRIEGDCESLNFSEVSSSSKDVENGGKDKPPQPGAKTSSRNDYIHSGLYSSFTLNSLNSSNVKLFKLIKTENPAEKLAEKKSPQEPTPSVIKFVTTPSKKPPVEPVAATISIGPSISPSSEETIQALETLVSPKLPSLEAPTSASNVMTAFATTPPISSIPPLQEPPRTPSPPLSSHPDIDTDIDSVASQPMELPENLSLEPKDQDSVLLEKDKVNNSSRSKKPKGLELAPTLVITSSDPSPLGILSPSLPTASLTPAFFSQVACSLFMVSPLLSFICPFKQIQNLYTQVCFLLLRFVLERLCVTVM
# Procedure, shortened: as §1
# [7] = biological target: T4, ETV2 (Homo sapiens, UniProt O00321 1-342); conditions: protein: recombinant; tags: N-terminal GST; dsDNA, one strand shown
# T4 sequence: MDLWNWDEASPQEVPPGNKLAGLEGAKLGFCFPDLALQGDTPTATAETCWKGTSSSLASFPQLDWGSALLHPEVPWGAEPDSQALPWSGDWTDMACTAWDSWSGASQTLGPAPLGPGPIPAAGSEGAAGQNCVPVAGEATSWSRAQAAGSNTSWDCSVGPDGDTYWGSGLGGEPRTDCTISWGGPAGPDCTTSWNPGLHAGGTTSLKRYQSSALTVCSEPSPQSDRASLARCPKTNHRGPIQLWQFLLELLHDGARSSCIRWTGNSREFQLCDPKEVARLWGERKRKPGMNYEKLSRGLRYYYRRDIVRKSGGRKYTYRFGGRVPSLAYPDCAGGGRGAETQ
# Procedure, shortened: as §1
# [8] = biological target: T5, ELF3 (Homo sapiens, UniProt P78545 1-371); conditions: protein: recombinant; tags: N-terminal GST; dsDNA, one strand shown
# T5 sequence: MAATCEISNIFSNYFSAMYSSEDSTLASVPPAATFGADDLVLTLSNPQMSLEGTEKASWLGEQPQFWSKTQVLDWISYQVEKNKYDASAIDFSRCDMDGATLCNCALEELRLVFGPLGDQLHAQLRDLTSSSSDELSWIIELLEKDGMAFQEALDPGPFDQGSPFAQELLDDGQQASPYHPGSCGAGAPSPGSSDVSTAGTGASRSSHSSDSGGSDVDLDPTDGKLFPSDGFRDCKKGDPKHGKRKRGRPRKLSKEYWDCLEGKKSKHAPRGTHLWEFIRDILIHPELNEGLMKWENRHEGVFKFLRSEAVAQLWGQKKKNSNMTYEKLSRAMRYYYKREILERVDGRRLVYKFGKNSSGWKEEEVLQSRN
# Procedure, shortened: as §1
# [9] = biological target: CRX (Homo sapiens, UniProt O43186 1-299); conditions: protein: recombinant; tags: N-terminal GST; dsDNA, one strand shown
# Sequence of CRX (O43186 whole entry): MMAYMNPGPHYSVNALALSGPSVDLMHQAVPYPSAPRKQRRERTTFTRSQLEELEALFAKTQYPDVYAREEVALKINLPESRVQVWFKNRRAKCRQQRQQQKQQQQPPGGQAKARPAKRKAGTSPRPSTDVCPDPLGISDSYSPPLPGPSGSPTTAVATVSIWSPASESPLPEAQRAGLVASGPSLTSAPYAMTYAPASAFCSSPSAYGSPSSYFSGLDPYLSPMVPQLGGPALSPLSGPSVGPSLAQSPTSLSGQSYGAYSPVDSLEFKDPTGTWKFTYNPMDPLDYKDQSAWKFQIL
# Procedure, shortened: as §1
# [10] = biological target: ETV1 (Homo sapiens, UniProt P50549 1-477); conditions: protein: recombinant; tags: N-terminal GST; dsDNA, one strand shown
# Sequence of ETV1 (P50549 whole entry): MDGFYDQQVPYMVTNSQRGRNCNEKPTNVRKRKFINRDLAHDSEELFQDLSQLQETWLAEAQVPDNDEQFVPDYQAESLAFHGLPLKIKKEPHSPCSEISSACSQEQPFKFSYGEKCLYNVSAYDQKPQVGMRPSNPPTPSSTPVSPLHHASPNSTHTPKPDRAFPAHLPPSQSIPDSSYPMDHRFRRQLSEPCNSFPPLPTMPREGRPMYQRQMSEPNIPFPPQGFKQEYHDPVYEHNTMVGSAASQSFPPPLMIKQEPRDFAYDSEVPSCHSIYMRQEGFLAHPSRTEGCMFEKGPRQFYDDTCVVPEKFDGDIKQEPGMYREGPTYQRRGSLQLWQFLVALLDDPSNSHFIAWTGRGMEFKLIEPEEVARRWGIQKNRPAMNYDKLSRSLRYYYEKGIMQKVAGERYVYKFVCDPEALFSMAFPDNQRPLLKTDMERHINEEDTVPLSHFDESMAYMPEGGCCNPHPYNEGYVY
# Procedure, shortened: as §1
# [11] = biological target: T6, ERF (Homo sapiens, UniProt P50548 1-548); conditions: protein: recombinant; tags: N-terminal GST; dsDNA, one strand shown
# T6 sequence: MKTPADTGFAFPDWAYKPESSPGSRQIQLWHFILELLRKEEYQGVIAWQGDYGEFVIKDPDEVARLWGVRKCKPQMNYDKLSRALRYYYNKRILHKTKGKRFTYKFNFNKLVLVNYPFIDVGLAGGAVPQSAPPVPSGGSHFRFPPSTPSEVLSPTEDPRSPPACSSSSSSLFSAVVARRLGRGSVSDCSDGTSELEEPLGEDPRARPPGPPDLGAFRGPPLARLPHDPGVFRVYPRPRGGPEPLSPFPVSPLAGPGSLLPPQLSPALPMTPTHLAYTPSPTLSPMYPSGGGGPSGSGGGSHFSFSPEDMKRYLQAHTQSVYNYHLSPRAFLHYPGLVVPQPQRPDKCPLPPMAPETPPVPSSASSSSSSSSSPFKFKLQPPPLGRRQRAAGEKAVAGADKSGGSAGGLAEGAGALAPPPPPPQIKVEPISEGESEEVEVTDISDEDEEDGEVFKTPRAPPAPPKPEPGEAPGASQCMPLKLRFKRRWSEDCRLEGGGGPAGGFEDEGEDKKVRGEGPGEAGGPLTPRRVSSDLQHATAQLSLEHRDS
# Procedure, shortened: as §1
# [12] = biological target: T7, ETV3L (Homo sapiens, UniProt Q6ZN32 1-361); conditions: protein: recombinant; tags: N-terminal GST; dsDNA, one strand shown
# T7 sequence: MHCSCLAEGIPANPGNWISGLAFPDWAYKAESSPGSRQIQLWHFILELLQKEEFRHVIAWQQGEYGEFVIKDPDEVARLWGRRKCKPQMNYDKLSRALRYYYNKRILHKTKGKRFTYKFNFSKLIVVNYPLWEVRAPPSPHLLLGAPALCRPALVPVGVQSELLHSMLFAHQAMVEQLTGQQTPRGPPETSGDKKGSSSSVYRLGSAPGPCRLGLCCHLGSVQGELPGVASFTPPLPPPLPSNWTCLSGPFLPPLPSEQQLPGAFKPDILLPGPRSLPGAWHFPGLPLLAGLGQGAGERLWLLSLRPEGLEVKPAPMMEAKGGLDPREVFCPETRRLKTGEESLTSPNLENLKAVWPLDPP
# Procedure, shortened: as §1
# [13] = biological target: T8, ETS2 (Homo sapiens, UniProt P15036 1-469); conditions: protein: recombinant; tags: N-terminal GST; dsDNA, one strand shown
# T8 sequence: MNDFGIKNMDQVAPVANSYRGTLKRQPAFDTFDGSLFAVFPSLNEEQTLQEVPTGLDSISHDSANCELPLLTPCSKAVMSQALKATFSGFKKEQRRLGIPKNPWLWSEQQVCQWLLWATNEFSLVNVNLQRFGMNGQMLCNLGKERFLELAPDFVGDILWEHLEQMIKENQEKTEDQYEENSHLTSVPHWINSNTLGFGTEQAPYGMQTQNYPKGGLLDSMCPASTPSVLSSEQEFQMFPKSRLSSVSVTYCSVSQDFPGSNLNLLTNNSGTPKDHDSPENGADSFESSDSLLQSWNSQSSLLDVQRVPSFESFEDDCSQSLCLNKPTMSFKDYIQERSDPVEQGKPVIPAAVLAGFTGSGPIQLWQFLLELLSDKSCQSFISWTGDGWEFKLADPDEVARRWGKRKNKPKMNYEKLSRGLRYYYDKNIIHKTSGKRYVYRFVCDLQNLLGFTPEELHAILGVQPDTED
# Procedure, shortened: as §1
# [14] = biological target: T9, SPDEF (Homo sapiens, UniProt O95238 1-335); conditions: protein: recombinant; tags: N-terminal GST; dsDNA, one strand shown
# T9 sequence: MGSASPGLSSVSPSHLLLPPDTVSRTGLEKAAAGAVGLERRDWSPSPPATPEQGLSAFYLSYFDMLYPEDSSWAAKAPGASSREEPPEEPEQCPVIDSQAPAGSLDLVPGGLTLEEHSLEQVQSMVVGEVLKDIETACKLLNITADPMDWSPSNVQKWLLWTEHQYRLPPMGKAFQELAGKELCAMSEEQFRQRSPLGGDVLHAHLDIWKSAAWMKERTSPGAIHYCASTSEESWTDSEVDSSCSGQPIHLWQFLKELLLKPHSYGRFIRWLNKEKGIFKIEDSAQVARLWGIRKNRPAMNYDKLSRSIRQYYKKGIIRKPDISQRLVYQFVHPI
# Procedure, shortened: as §1
# [15] = biological target: T10, ETV7 (Homo sapiens, UniProt Q9Y603 1-341); conditions: protein: recombinant; tags: N-terminal GST; dsDNA, one strand shown
# T10 sequence: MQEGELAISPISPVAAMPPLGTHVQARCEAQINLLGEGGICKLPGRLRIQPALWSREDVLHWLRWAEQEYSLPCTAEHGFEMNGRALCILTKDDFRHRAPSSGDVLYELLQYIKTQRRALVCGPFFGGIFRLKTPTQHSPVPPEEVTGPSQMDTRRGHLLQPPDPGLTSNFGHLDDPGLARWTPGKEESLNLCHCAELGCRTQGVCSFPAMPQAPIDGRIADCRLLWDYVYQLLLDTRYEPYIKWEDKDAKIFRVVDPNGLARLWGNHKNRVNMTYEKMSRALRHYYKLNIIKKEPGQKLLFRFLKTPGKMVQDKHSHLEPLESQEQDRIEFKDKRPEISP
# Procedure, shortened: as §1
# [16] = biological target: T11, ELF5 (Homo sapiens, UniProt Q9UKW6-2 1-255); conditions: protein: recombinant; tags: N-terminal GST; dsDNA, one strand shown
# T11 sequence: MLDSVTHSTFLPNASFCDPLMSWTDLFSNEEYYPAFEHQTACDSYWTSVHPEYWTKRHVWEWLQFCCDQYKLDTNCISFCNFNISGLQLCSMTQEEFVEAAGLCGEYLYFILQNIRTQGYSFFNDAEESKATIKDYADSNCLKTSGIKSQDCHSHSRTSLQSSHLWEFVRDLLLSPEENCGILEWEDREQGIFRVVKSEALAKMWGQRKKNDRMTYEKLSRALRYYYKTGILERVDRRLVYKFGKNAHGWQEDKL
# Procedure, shortened: as §1
# [17] = biological target: T12, ETV3 (Homo sapiens, UniProt P41162-2 1-143); conditions: protein: recombinant; tags: N-terminal GST; dsDNA, one strand shown
# T12 sequence: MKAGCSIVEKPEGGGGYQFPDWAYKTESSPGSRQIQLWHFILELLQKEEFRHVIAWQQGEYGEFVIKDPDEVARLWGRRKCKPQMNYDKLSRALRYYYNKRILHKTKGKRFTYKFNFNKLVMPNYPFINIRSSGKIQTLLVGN
# Procedure, shortened: as §1
# [18] = biological target: ETV6 (Homo sapiens, UniProt P41212 1-452); conditions: protein: recombinant; tags: N-terminal GST; dsDNA, one strand shown
# Sequence of ETV6 (P41212 whole entry): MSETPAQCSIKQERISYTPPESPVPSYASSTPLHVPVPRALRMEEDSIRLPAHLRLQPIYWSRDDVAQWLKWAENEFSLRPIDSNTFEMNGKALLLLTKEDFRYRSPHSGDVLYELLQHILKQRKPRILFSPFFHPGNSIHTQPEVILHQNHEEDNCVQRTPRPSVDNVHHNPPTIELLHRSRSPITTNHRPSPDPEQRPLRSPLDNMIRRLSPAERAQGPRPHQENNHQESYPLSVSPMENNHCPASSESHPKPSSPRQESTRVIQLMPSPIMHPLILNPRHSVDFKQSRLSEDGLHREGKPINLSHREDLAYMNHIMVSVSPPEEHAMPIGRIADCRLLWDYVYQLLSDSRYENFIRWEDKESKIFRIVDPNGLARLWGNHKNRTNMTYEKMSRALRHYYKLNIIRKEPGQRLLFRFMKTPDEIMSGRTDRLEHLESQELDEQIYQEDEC
# Procedure, shortened: as §1
sequence,measurement,setting,value
GTTAAC,binding signal,[1],"1.18 fold enrichment (6-mer frequency, TF over GST control)"
same,binding signal,[2],"1.19 fold enrichment (6-mer frequency, TF over GST control)"
same,binding signal,[3],"1.02 fold enrichment (6-mer frequency, TF over GST control)"
same,binding signal,[4],"1.11 fold enrichment (6-mer frequency, TF over GST control)"
same,binding signal,[5],"1.19 fold enrichment (6-mer frequency, TF over GST control)"
same,binding signal,[6],"1.25 fold enrichment (6-mer frequency, TF over GST control)"
same,binding signal,[7],"1.2 fold enrichment (6-mer frequency, TF over GST control)"
same,binding signal,[8],"1.21 fold enrichment (6-mer frequency, TF over GST control)"
same,binding signal,[9],"1.15 fold enrichment (6-mer frequency, TF over GST control)"
same,binding signal,[10],"1.2 fold enrichment (6-mer frequency, TF over GST control)"
same,binding signal,[11],"1.12 fold enrichment (6-mer frequency, TF over GST control)"
same,binding signal,[12],"1.14 fold enrichment (6-mer frequency, TF over GST control)"
same,binding signal,[13],"1.22 fold enrichment (6-mer frequency, TF over GST control)"
same,binding signal,[14],"1.23 fold enrichment (6-mer frequency, TF over GST control)"
same,binding signal,[15],"1.24 fold enrichment (6-mer frequency, TF over GST control)"
same,binding signal,[16],"1.22 fold enrichment (6-mer frequency, TF over GST control)"
same,binding signal,[17],"1.27 fold enrichment (6-mer frequency, TF over GST control)"
same,binding signal,[18],"1.18 fold enrichment (6-mer frequency, TF over GST control)"
